Drawing on PubChem BioAssay (NCI), this text covers growth for 15 compounds.

The panel holds about 83,000 compounds, 20% with a hit somewhere; the sample as a whole holds those more often.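 Cells were grown in 96-well plates and exposed to the test compound at a single concentration for 48 hours; results are reported as percent growth, with values below 10 considered active.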 Values without a mark were called inactive. The source made the active and inactive calls.

For this test, the system named is HL-60(TB) leukemia. Kind of test: NCI-60 one-dose screen, 48 h (100 = growth as untreated, 0 = no growth, -100 = all killed). The note with it: 10 µM unless noted.
Consider `CCN(CC)c1ccc(N2C(=O)/C(=C/c3cccs3)SC2=S)cc1`, for which the growth is 92.6%.

As to `OCC1OC(OC2C(O)C(CO)OC2(CO)OC2OC(CO)C(O)C(O)C2O)C(O)C(O)C1O` (stereo not given), the growth is 129%.

As to `Nc1c(C(=O)Nc2ccccn2)sc2nc3c(cc12)CCCC3`, the growth was 5.35% (active).

For `Cc1cc(N2CCN(C)CC2)nc(N(CCNc2ccnc3cc(Cl)ccc23)Cc2ccco2)n1`, the growth was 8.29% (active).

For `CSc1nc2c(c(=O)[nH]1)C(c1ccc(C)cc1)C=C(C(=O)O)N2` (stereo not given), the growth was 114%.

`Clc1cc(Cl)c(OCC#CI)cc1Cl`: the growth was 47.6%.

Turning to `C=C1C(=O)O[C@H]2[C@H]1CC/C(COC(=O)c1cc3ccccc3o1)=C\CC[C@@]1(C)O[C@@H]21`, the growth is -2.94% (active).

Regarding `CC(=O)N1CCN(CCNC(=O)n2cc(-c3ccncc3)c(-c3ccc(O)c(Cl)c3)n2)CC1`, the growth is 106%.

For `COc1cc2ncnc(Nc3ccc(O)cc3)c2cc1OC`, the growth was 83.5%.

Consider `O=C(O)C(=Cc1c2ccccc2cc2ccccc12)C(=O)O`, for which the growth is 110%.

For the compound `C=CCn1c(C)nc2ccc(Nc3nc(Nc4ccc(F)cc4)nc4ccccc34)cc21`, the growth was 51.6%.

Turning to `O=C(Nc1ccc2c(O)cc(S(=O)(=O)O)cc2c1)c1ccc([N+](=O)[O-])cc1`, the growth is 75.3%.

Take `CN(C)CCCC1(c2ccc(F)cc2)OCc2cc(-c3cc4ccccc4s3)ccc21` (stereo not given): the growth is 22.3%.

`CCOC(=O)C1C(=O)C=C(c2cnccn2)CC1c1ccc(OC)c(OC)c1` (stereo not given): the growth is 63.9%.

As to `COc1ccccc1OCC(=O)Nc1sc2c(c1C(N)=O)CCC2`, the growth is 50.1%.
